Records with an inconclusive call do not appear. Calls of active or inactive are those of the source. Calls follow the shape of the dose curve; as a rule, active = well fitted cell-killing curve with a large enough effect; inconclusive = small, poorly fitted or top-dose-only effect, or effect the other way; inactive = flat fitted curve, though single readings scatter.
System: Hek293T
Assay: Primary qHTS to identify gynecologic anti-cancer compounds using libraries of approved drugs and bioactive compounds (AID 1345084); also: nearly all actives have a fitted effect of over 55% in size
Settings: Gynecologic cancer cell panel viability, ATPlite luminescence, 48 h, control line for the selectivity index; series mostly up to 57.5 µM; activity change, negative = cytotoxicity: at the top concentration
Summary of the method: (§1)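 Cytotoxicity screen measuring ATP content by luciferase luminescence. Each compound is applied at five concentrations for 48 h at 37 C with 5% CO2.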
% is scaled to controls: 0 for no effect and ±100 for the full control effect; potency is read from the fitted curve at half-maximal effect.

SMILES | activity change, negative = cytotoxicity | Potency
N#Cc1ccc(COc2ccc(-c3cccc4nc(NC(=O)C5CC5)nn34)cc2)cn1 | -0.743% (inactive) | –
CC(=O)O[C@H]1CC[C@]2(C)[C@H]3CC[C@]4(C)Oc5oc(C)cc(=O)c5C[C@H]4[C@]3(C)CC[C@H]2C1(C)C | -6.5% [at 25.3 µM] (inactive) | –
CC(=O)CC(=O)Nc1ccc(Cl)c(C(F)(F)F)c1 | -8.72% (inactive) | –
Cc1ccc(-c2c(C(=O)CCl)n(CCCO)c3ncnc(N)c23)cc1 | -0.306% (inactive) | –
CC(C)(O)C1Cc2c(ccc(C(=O)CCc3ccccc3)c2O)O1 (stereo unspecified) | – | 11.2 µM (active)
CCn1c(=O)c(-c2ccc(-c3cncs3)cc2Cl)cc2cnc(Nc3ccc(N4CCN(C)CC4)cc3)nc21 | -0.696% (inactive) | –
C=C(C)[C@@H]1CC=C(COC(=O)NC(=O)c2ncn3c(=O)n(C)nnc23)CC1 | – | 25.1 µM (active)
CCNC(=O)C#Cc1ccc2c(C(=Nc3ccc(CN(C)C)cc3)c3ccccc3)c(O)[nH]c2c1 | -15.4% [at 25.3 µM] (inactive) | –
CC1(C)CN(C(=O)c2ccc(-c3cccc4nc(NC(=O)C5CC5)nn34)cc2)C1 | -4.31% (inactive) | –
FC(F)(F)c1ccccc1-c1cc(C(F)(F)F)c2nc(C3=NOC4(CCCCC4)C3)[nH]c2c1 | 5% (inactive) | –
C=C1CC[C@@H]2[C@](C)(CO)[C@H](O)CC[C@@]2(C)[C@@H]1CC(=O)C1=CCOC1=O | -21.1% [at 38.5 µM] (inactive) | –
CCC(C)(OC(C)=O)C(=O)O[C@H]1[C@H](OC(C)=O)[C@]2(CO)[C@H](O)[C@H](O)[C@]3(C)C(=CCC4[C@@]5(C)CC[C@H](O[C@@H]6O[C@H](C(=O)O)[C@@H](O)[C@H](O[C@@H]7OC[C@H](O)[C@H](O[C@@H]8OC[C@H](O)[C@H](O)[C@H]8O)[C@H]7O)[C@H]6O[C@@H]6O[C@H](CO)[C@@H](O)[C@H](O)[C@H]6O)C(C)(C)C5CC[C@]43C)[C@@H]2CC1(C)C (stereo partly specified) | -17.4% [at 6.55 µM] (inactive) | –
CC(NC(=O)Cc1cc(F)cc(F)c1)C(=O)NC1C(=O)N(C)c2ccccc2-c2ccccc21 (stereo unspecified) | -2.8% (inactive) | –
COc1cc2ncnc(Oc3ccc(CC(=O)Nc4cnn(C(C)C)c4)cc3)c2cc1OC | 10.9% (inactive) | –
CC(C)(C)[C@H](NC(=O)c1ccc(N)c(Cl)c1)C(=O)N1CCC[C@H]1C(=O)N[C@H](C#N)CC(=O)O | -1.14% (inactive) | –
O=c1cc(N2CCOCC2)nc2c3ccccc3ccn12 | -7.72% (inactive) | –
CC(O)(C(=O)O)C1CCC2(C)C1CCC1(C)C2CCC2C3(C)CCC(O)C(C)(COC4OC(CO)C(O)C(O)C4O)C3CCC21C (stereo unspecified) | – | 10 µM (active)
CCN(CC)C(=O)c1ccc(Nc2nc(OCC3CCCCC3)c3[nH]cnc3n2)cc1 | 1.08% (inactive) | –
CC(CCC1(O)OC2CC3C4CC=C5CC(O[C@@H]6O[C@H](CO)[C@@H](O[C@@H]7O[C@@H](C)[C@H](O)[C@@H](O)[C@H]7O)[C@H](O)[C@H]6O[C@@H]6O[C@@H](C)[C@H](O)[C@@H](O)[C@H]6O)CCC5(C)C4CCC3(C)C2C1C)CO[C@@H]1O[C@H](CO)[C@@H](O)[C@H](O)[C@H]1O (stereo partly specified) | 4.44% [at 11.6 µM] (inactive) | –
Cc1ccc(-c2ncccn2)c(C(=O)N2C[C@H](COc3ccc(F)cn3)CC[C@H]2C)c1 | -0.694% (inactive) | –
CCC(C)C(=O)OC1C(C)C2(O)C(C=C(CO)CC3(O)C(=O)C(C)=CC32)C2C(C)(C)C12OC(=O)C(C)C (stereo unspecified) | -2.97% [at 25.3 µM] (inactive) | –
CC(C)NC(=O)N1CC[C@H](N=C2Nc3cc(F)ccc3N(CC(F)F)c3ccc(Cl)cc32)C1 | 1.3% [at 11.6 µM] (inactive) | –
O=C(Nc1nnc(-c2ccc3c(c2)OCCO3)o1)C1CCCCC1 | -18.2% (inactive) | –

System: JEG-3
Assay: as above
Settings: Gynecologic cancer cell panel viability, ATPlite luminescence, 48 h; series mostly up to 57.5 µM; activity change, negative = cytotoxicity: at the top concentration
Summary of the method: as §1

SMILES | activity change, negative = cytotoxicity | Potency
N#Cc1ccc(COc2ccc(-c3cccc4nc(NC(=O)C5CC5)nn34)cc2)cn1 | 19.5% (inactive) | –
CC(=O)O[C@H]1CC[C@]2(C)[C@H]3CC[C@]4(C)Oc5oc(C)cc(=O)c5C[C@H]4[C@]3(C)CC[C@H]2C1(C)C | -12% [at 25.3 µM] (inactive) | –
CC(=O)CC(=O)Nc1ccc(Cl)c(C(F)(F)F)c1 | 15.7% (inactive) | –
Cc1ccc(-c2c(C(=O)CCl)n(CCCO)c3ncnc(N)c23)cc1 | -0.954% (inactive) | –
Nc1ncnc2c1c(-c1ccc(Oc3ccccc3)cc1)nn2[C@@H]1CCCNC1 | -6.05% (inactive) | –
CC(C)(O)C1Cc2c(ccc(C(=O)CCc3ccccc3)c2O)O1 (stereo unspecified) | -40.2% [at 38.5 µM] (inactive) | –
O=C(Nc1cccc(C(F)(F)F)c1)Nc1ccc(Br)cc1-c1nn[nH]n1 | 3.1% (inactive) | –
CCn1c(=O)c(-c2ccc(-c3cncs3)cc2Cl)cc2cnc(Nc3ccc(N4CCN(C)CC4)cc3)nc21 | -1.53% (inactive) | –
CCNC(=O)C#Cc1ccc2c(C(=Nc3ccc(CN(C)C)cc3)c3ccccc3)c(O)[nH]c2c1 | -1.46% [at 25.3 µM] (inactive) | –
CC1(C)CN(C(=O)c2ccc(-c3cccc4nc(NC(=O)C5CC5)nn34)cc2)C1 | -1.34% (inactive) | –
CC(C)c1cccc(C(C)C)c1NC(=O)Nc1ccc(Sc2ccc([N+](=O)[O-])cc2)cc1 | 12.7% (inactive) | –
Oc1cccc(-c2c3nc(c(-c4cccc(O)c4)c4ccc([nH]4)c(-c4cccc(O)c4)c4nc(c(-c5cccc(O)c5)c5ccc2[nH]5)CC4)C=C3)c1 | -8.2% (inactive) | –
FC(F)(F)c1ccccc1-c1cc(C(F)(F)F)c2nc(C3=NOC4(CCCCC4)C3)[nH]c2c1 | -8.5% (inactive) | –
CCC(C)(OC(C)=O)C(=O)O[C@H]1[C@H](OC(C)=O)[C@]2(CO)[C@H](O)[C@H](O)[C@]3(C)C(=CCC4[C@@]5(C)CC[C@H](O[C@@H]6O[C@H](C(=O)O)[C@@H](O)[C@H](O[C@@H]7OC[C@H](O)[C@H](O[C@@H]8OC[C@H](O)[C@H](O)[C@H]8O)[C@H]7O)[C@H]6O[C@@H]6O[C@H](CO)[C@@H](O)[C@H](O)[C@H]6O)C(C)(C)C5CC[C@]43C)[C@@H]2CC1(C)C (stereo partly specified) | -1.81% [at 6.55 µM] (inactive) | –
CC(NC(=O)Cc1cc(F)cc(F)c1)C(=O)NC1C(=O)N(C)c2ccccc2-c2ccccc21 (stereo unspecified) | -25.3% (inactive) | –
COc1cc2ncnc(Oc3ccc(CC(=O)Nc4cnn(C(C)C)c4)cc3)c2cc1OC | -8.3% (inactive) | –
C=C1C(=O)O[C@@H]2[C@H]3C(C)=CC(=O)C3=C(C)[C@@H](OC(=O)/C(C)=C\C)[C@H](O)[C@@H]12 | -17.6% [at 38.5 µM] (inactive) | –
CC(C)(C)[C@H](NC(=O)c1ccc(N)c(Cl)c1)C(=O)N1CCC[C@H]1C(=O)N[C@H](C#N)CC(=O)O | 20% (inactive) | –
O=c1cc(N2CCOCC2)nc2c3ccccc3ccn12 | -13.1% (inactive) | –
CCOC(=O)c1csc(Nc2ccc(Cl)cc2)n1 | -6.16% (inactive) | –
CCN(CC)C(=O)c1ccc(Nc2nc(OCC3CCCCC3)c3[nH]cnc3n2)cc1 | 1.47% (inactive) | –
CC(CCC1(O)OC2CC3C4CC=C5CC(O[C@@H]6O[C@H](CO)[C@@H](O[C@@H]7O[C@@H](C)[C@H](O)[C@@H](O)[C@H]7O)[C@H](O)[C@H]6O[C@@H]6O[C@@H](C)[C@H](O)[C@@H](O)[C@H]6O)CCC5(C)C4CCC3(C)C2C1C)CO[C@@H]1O[C@H](CO)[C@@H](O)[C@H](O)[C@H]1O (stereo partly specified) | 10.4% [at 11.6 µM] (inactive) | –
Cc1ccc(-c2ncccn2)c(C(=O)N2C[C@H](COc3ccc(F)cn3)CC[C@H]2C)c1 | -10.3% (inactive) | –
CC(=O)O[C@H]1CC(C)(C)CC2[C@]13CO[C@@]21CCC2[C@@]4(C)CC[C@H](O[C@@H]5OC[C@H](O[C@@H]6O[C@H](CO)[C@@H](O)[C@H](O)[C@H]6O[C@@H]6OC[C@@H](O)[C@H](O)[C@H]6O)[C@H](O)[C@H]5O[C@@H]5O[C@H](CO)[C@@H](O)[C@H](O)[C@H]5O)[C@@](C)(CO)C4CC[C@@]2(C)[C@]1(C)C[C@H]3O (stereo partly specified) | -9.1% [at 11.6 µM] (inactive) | –
CN(C)CCN(Cc1ccc(-c2ccc(CNCCc3ccccc3)cc2)cc1)C(=O)CCC1CCCC1 | – | 25.1 µM (active)
CCC(C)C(=O)OC1C(C)C2(O)C(C=C(CO)CC3(O)C(=O)C(C)=CC32)C2C(C)(C)C12OC(=O)C(C)C (stereo unspecified) | -13% [at 25.3 µM] (inactive) | –
CC(C)NC(=O)N1CC[C@H](N=C2Nc3cc(F)ccc3N(CC(F)F)c3ccc(Cl)cc32)C1 | 13.8% [at 11.6 µM] (inactive) | –
O=C(Nc1nnc(-c2ccc3c(c2)OCCO3)o1)C1CCCCC1 | 0.291% (inactive) | –

— PubChem BioAssay (NCATS)
